Measurements from the supplement of paper PMC12645437, “Orthogonal IMiD-Degron Pairs Induce Selective Protein Degradation in Cells” (ACS Chemical Biology, 2025).
Whole data set: some 8,300 sequences, median “log2 fold change of degron read counts, EGFP-low vs EGFP+ sorted cells (limma voom), compound-induced degradation” near -1.1, cut for the highest 2% near 3.2. Shown is part of a subset that was picked to be rich in the highest values.

Target: T1, CRBN, Q96SW2
T1 chain: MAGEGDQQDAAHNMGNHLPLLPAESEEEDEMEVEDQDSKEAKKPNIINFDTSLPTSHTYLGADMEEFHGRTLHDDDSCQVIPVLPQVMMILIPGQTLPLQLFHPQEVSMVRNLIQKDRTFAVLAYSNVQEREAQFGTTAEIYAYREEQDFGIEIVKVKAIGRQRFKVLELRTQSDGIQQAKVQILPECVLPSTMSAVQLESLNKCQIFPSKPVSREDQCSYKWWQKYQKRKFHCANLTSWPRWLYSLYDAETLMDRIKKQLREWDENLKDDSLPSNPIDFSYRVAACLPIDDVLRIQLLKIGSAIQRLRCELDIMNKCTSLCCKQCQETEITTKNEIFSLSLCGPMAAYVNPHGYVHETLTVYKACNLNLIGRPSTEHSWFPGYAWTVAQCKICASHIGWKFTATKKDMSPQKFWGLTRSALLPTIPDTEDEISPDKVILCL
Assay: log2 fold change of degron read counts, EGFP-low vs EGFP+ sorted cells (limma voom), compound-induced degradation; higher = more compound-induced degradation of the degron-EGFP fusion; degrons are variants of IKZF1/3 zinc finger 2; compound dose not given here
Conditions: Jurkat, 18 h

[1] = compound: compound 19 (5-tert-butyl-thalidomide)
[2] = compound: compound 22 (5-morpholino-thalidomide)
[3] = compound: compound 33 (diphenyl IMiD analogue)
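Note: pooled lentiviral library of zinc finger degron-EGFP fusions in mCherry-positive Jurkat cells, FACS-sorted after compound exposure, with degron abundance counted by next-generation sequencing.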

FHCPQCGAWFTQKGNLLRHIKL [46F_47H_49P_50Q_52G_53A_54W_55F_67L_, Q9UKT9]
log2 fold change of degron read counts [1]: -1.82 | log2 fold change of degron read counts [2]: -2.04 | log2 fold change of degron read counts [3]: -1.61 | log2 fold change of degron read counts (compound: thalidomide): -2.14

FLCDICGAEFTQKGNLLRHIKL [46F_47L_49D_50I_52G_53A_54E_55F_67L_, Q9UKT9]
log2 fold change of degron read counts [1]: -0.631 | log2 fold change of degron read counts [2]: -2.41 | log2 fold change of degron read counts [3]: -1.1 | log2 fold change of degron read counts (compound: thalidomide): -0.617

FDCDQCGAYFTQKGNLLRHIKL [46F_47D_49D_50Q_52G_53A_54Y_55F_67L_, Q9UKT9]
log2 fold change of degron read counts [1]: -2.22 | log2 fold change of degron read counts [2]: -2.78 | log2 fold change of degron read counts [3]: -2.57 | log2 fold change of degron read counts (compound: thalidomide): -2.51

FACPICGANFTQKGNLLRHIKL [46F_47A_49P_50I_52G_53A_54N_55F_67L_, Q9UKT9]
log2 fold change of degron read counts [1]: 3.04 | log2 fold change of degron read counts [2]: 1.85 | log2 fold change of degron read counts [3]: 1.61 | log2 fold change of degron read counts (compound: thalidomide): 1.07

FWCPICGANFTQKGNLLRHIKL [46F_47W_49P_50I_52G_53A_54N_55F_67L_, Q9UKT9]
log2 fold change of degron read counts [1]: 2.99 | log2 fold change of degron read counts [2]: 3.64 | log2 fold change of degron read counts [3]: 1.91 | log2 fold change of degron read counts (compound: thalidomide): 1.51

FICPICGANFTQKGNLLRHIKL [46F_47I_49P_50I_52G_53A_54N_55F_67L_, Q9UKT9]
log2 fold change of degron read counts [1]: -0.552 | log2 fold change of degron read counts [2]: 2.74 | log2 fold change of degron read counts [3]: 2.01 | log2 fold change of degron read counts (compound: thalidomide): 2.63

LTCEICGFGCTQKGNLLRHIKL [46L_47T_49E_50I_52G_53F_54G_55C_67L_, Q9UKT9]
log2 fold change of degron read counts [1]: 0.777 | log2 fold change of degron read counts [2]: 1.03 | log2 fold change of degron read counts [3]: 0.337 | log2 fold change of degron read counts (compound: thalidomide): 1.18

FHCPICGAYFTQKGNLLRHIKL [46F_47H_49P_50I_52G_53A_54Y_55F_67L_, Q9UKT9]
log2 fold change of degron read counts [1]: 2.3 | log2 fold change of degron read counts [2]: 1.96 | log2 fold change of degron read counts [3]: 1.93 | log2 fold change of degron read counts (compound: thalidomide): 0.872

FNCNQCGHKFTQKGNLLRHIKL [46F_47N_49N_50Q_52G_53H_54K_55F_67L_, Q9UKT9]
log2 fold change of degron read counts [1]: -2.94 | log2 fold change of degron read counts [2]: -2.21 | log2 fold change of degron read counts [3]: -2.62 | log2 fold change of degron read counts (compound: thalidomide): -2.32

FTCDVCGALFTQKGNLLRHIKL [46F_47T_49D_50V_52G_53A_54L_55F_67L_, Q9UKT9]
log2 fold change of degron read counts [1]: -1.7 | log2 fold change of degron read counts [2]: -2.19 | log2 fold change of degron read counts [3]: -1.1 | log2 fold change of degron read counts (compound: thalidomide): -1.72

FTCPVCGAAFTQKGNLLRHIKL [46F_47T_49P_50V_52G_53A_54A_55F_67L_, Q9UKT9]
log2 fold change of degron read counts [1]: 2.3 | log2 fold change of degron read counts [2]: 3.11 | log2 fold change of degron read counts [3]: 2.78 | log2 fold change of degron read counts (compound: thalidomide): 3

FDCEVCGAAFTQKGNLLRHIKL [46F_47D_49E_50V_52G_53A_54A_55F_67L_, Q9UKT9]
log2 fold change of degron read counts [1]: 2.09 | log2 fold change of degron read counts [2]: 0.14 | log2 fold change of degron read counts [3]: 0.426 | log2 fold change of degron read counts (compound: thalidomide): 1.14

FTCEVCGAAFTQKGNLLRHIKL [46F_47T_49E_50V_52G_53A_54A_55F_67L_, Q9UKT9]
log2 fold change of degron read counts [1]: 2.8 | log2 fold change of degron read counts [2]: 3.24 | log2 fold change of degron read counts [3]: 2.06 | log2 fold change of degron read counts (compound: thalidomide): 3.05

FKCEVCGAAFTQKGNLLRHIKL [46F_47K_49E_50V_52G_53A_54A_55F_67L_, Q9UKT9]
log2 fold change of degron read counts [1]: 2.13 | log2 fold change of degron read counts [2]: -0.688 | log2 fold change of degron read counts [3]: -1.68 | log2 fold change of degron read counts (compound: thalidomide): 0.479

FSCEVCGAAFTQKGNLLRHIKL [46F_47S_49E_50V_52G_53A_54A_55F_67L_, Q9UKT9]
log2 fold change of degron read counts [1]: 3.6 | log2 fold change of degron read counts [2]: 3.21 | log2 fold change of degron read counts [3]: 2.57 | log2 fold change of degron read counts (compound: thalidomide): 2.01

FTCNVCGAAFTQKGNLLRHIKL [46F_47T_49N_50V_52G_53A_54A_55F_67L_, Q9UKT9]
log2 fold change of degron read counts [1]: 0.179 | log2 fold change of degron read counts [2]: 1.08 | log2 fold change of degron read counts [3]: 1.44 | log2 fold change of degron read counts (compound: thalidomide): 1.29

LTCPICGFPCTQKGNLLRHIKL [46L_47T_49P_50I_52G_53F_54P_55C_67L_, Q9UKT9]
log2 fold change of degron read counts [1]: 0.155 | log2 fold change of degron read counts [2]: 1.3 | log2 fold change of degron read counts [3]: 1.14 | log2 fold change of degron read counts (compound: thalidomide): 1.64

FDCPICGHEFTQKGNLLRHIKL [46F_47D_49P_50I_52G_53H_54E_55F_67L_, Q9UKT9]
log2 fold change of degron read counts [1]: -3 | log2 fold change of degron read counts [2]: -2.96 | log2 fold change of degron read counts [3]: -2.14 | log2 fold change of degron read counts (compound: thalidomide): -2.07

FVCNQCGHVFTQKGNLLRHIKL [46F_47V_49N_50Q_52G_53H_54V_55F_67L_, Q9UKT9]
log2 fold change of degron read counts [1]: -2.66 | log2 fold change of degron read counts [2]: -3.07 | log2 fold change of degron read counts [3]: -2.27 | log2 fold change of degron read counts (compound: thalidomide): -2.93

FMCEICGRFFTQKGNLLRHIKL [46F_47M_49E_50I_52G_53R_54F_55F_67L_, Q9UKT9]
log2 fold change of degron read counts [1]: -2.5 | log2 fold change of degron read counts [2]: -2.11 | log2 fold change of degron read counts [3]: -1 | log2 fold change of degron read counts (compound: thalidomide): -1.98

FSCDVCGAMFTQKGNLLRHIKL [46F_47S_49D_50V_52G_53A_54M_55F_67L_, Q9UKT9]
log2 fold change of degron read counts [1]: 0.106 | log2 fold change of degron read counts [2]: -0.592 | log2 fold change of degron read counts [3]: -0.74 | log2 fold change of degron read counts (compound: thalidomide): -1.71

FICDICGAAFTQKGNLLRHIKL [46F_47I_49D_50I_52G_53A_54A_55F_67L_, Q9UKT9]
log2 fold change of degron read counts [1]: -0.22 | log2 fold change of degron read counts [2]: 2.29 | log2 fold change of degron read counts [3]: 1.39 | log2 fold change of degron read counts (compound: thalidomide): 1.5

FVCDICGAAFTQKGNLLRHIKL [46F_47V_49D_50I_52G_53A_54A_55F_67L_, Q9UKT9]
log2 fold change of degron read counts [1]: 0.447 | log2 fold change of degron read counts [2]: 2.48 | log2 fold change of degron read counts [3]: 1.33 | log2 fold change of degron read counts (compound: thalidomide): 1.87

FRCDICGAAFTQKGNLLRHIKL [46F_47R_49D_50I_52G_53A_54A_55F_67L_, Q9UKT9]
log2 fold change of degron read counts [1]: 1.51 | log2 fold change of degron read counts [2]: 1.47 | log2 fold change of degron read counts [3]: 2.34 | log2 fold change of degron read counts (compound: thalidomide): 1.21

FQCDICGAAFTQKGNLLRHIKL [46F_47Q_49D_50I_52G_53A_54A_55F_67L_, Q9UKT9]
log2 fold change of degron read counts [1]: 1.74 | log2 fold change of degron read counts [2]: 2.51 | log2 fold change of degron read counts [3]: 0.983 | log2 fold change of degron read counts (compound: thalidomide): 3.01

FMCDICGAAFTQKGNLLRHIKL [46F_47M_49D_50I_52G_53A_54A_55F_67L_, Q9UKT9]
log2 fold change of degron read counts [1]: 0.96 | log2 fold change of degron read counts [2]: 1.45 | log2 fold change of degron read counts [3]: 2.6 | log2 fold change of degron read counts (compound: thalidomide): 0.343

FCCDICGAAFTQKGNLLRHIKL [46F_47C_49D_50I_52G_53A_54A_55F_67L_, Q9UKT9]
log2 fold change of degron read counts [1]: 2.88 | log2 fold change of degron read counts [2]: 2.17 | log2 fold change of degron read counts [3]: 0.975 | log2 fold change of degron read counts (compound: thalidomide): 0.534

FACDICGAAFTQKGNLLRHIKL [46F_47A_49D_50I_52G_53A_54A_55F_67L_, Q9UKT9]
log2 fold change of degron read counts [1]: 3.42 | log2 fold change of degron read counts [2]: 2.04 | log2 fold change of degron read counts [3]: -0.474 | log2 fold change of degron read counts (compound: thalidomide): -0.517

FWCDICGAAFTQKGNLLRHIKL [46F_47W_49D_50I_52G_53A_54A_55F_67L_, Q9UKT9]
log2 fold change of degron read counts [1]: 3.12 | log2 fold change of degron read counts [2]: 3.67 | log2 fold change of degron read counts [3]: 1.49 | log2 fold change of degron read counts (compound: thalidomide): -0.516

FYCDICGAAFTQKGNLLRHIKL [46F_47Y_49D_50I_52G_53A_54A_55F_67L_, Q9UKT9]
log2 fold change of degron read counts [1]: 3.37 | log2 fold change of degron read counts [2]: 3.23 | log2 fold change of degron read counts [3]: 2.4 | log2 fold change of degron read counts (compound: thalidomide): -0.554
